Hedgehog inh – Hedgehog pathway signaling inhibitors, primary screen, luminescence, Shh-LIGHT2 cells, Gli-luciferase; Shh-LIGHT2 Gli-luciferase reporter, 30 h; inhibition, % (no concentration beside the values); 22,000 compounds, 2.1% hits;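 active means mean inhibition across valid replicates above about 65%, limit read from the data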;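 further: pathway switched on by Shh-conditioned medium diluted 1 in 25 in low serum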
NOMO-1 viab – NOMO-1 AML cell viability reduction, primary screen, STK33 inhibitor project, CellTiter-Glo luminescence | NOMO-1 AML viability, 72 h | 37,000 compounds, 7.5% hits | inhibition, % (concentration not given with the values); in the data active means inhibition above about 80%
MITF inhib – inhibitors of MITF, primary screen, MITF inhibitor project, cell-based, luminescence. TRPM1 promoter luciferase, 24 h. inhibition, % (concentration not given with the values). 37,000 compounds, 0.28% hits; in the data active means inhibition above about 85%;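 further: human melanocyte line stably carrying TRPM1 promoter luciferase reporter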
Numbers stand for hits; - = inactive; ? = inconclusive; . = not tested or not shown. Rows were chosen to be rich in hits. Some 7.8% of all compounds tested hit in one or more screens of this group.

SMILES	Hedgehog inh	NOMO-1 viab	MITF inhib
CC1=CC(C)(C)Nc2ccc(OC(=O)CN3C(=O)c4cccc([N+](=O)[O-])c4C3=O)cc21	.	115.3	-
COc1ccc(S(=O)(=O)N(C)C[C@H]2Oc3ccc(NC(=O)Nc4ccc(C(F)(F)F)cc4)cc3C(=O)N([C@H](C)CO)C[C@H]2C)cc1	-	88.1	-
C[C@H](CO)N1C[C@H](C)[C@@H](CN(C)CC2CC2)Oc2c(NC(=O)Nc3ccc(C(F)(F)F)cc3)cccc2C1=O	-	99	-
Cc1c(Cl)cccc1NC(=O)CSc1nnc(-c2ccc(NC(=O)c3ccccc3Br)cc2)n1C	.	-	-
CCCCC1(COC(=O)c2ccc(OC)cc2)C(=O)N(c2ccccc2)N(c2ccccc2)C1=O	-	-	-
Cc1ccc(C(C)C)c(OCC(=O)Nc2ccccc2C#N)c1	.	-	-
C[C@H](CO)N1C[C@H](C)[C@H](CN(C)Cc2ccc(Cl)c(Cl)c2)Oc2c(NS(=O)(=O)c3ccccc3)cccc2C1=O	82	?	-
CC(=O)N/C(=C\c1ccccc1)C(=O)Nc1cccc(C#N)c1	-	-	-
C[C@@H]1CN([C@H](C)CO)C(=O)c2cccc(NC(=O)Nc3ccc(C(F)(F)F)cc3)c2O[C@H]1CN(C)C(=O)Nc1ccccc1	-	93.3	-
COc1ccc(NC(=O)N(C)C[C@H]2Oc3c(NC(=O)Nc4ccc(C(F)(F)F)cc4)cccc3C(=O)N([C@@H](C)CO)C[C@H]2C)cc1	-	88	-
C[C@H](CO)N1C[C@H](C)[C@H](CN(C)C(=O)Nc2ccc(C(F)(F)F)cc2)Oc2ccc(NC(=O)Nc3ccc(F)cc3)cc2C1=O	-	104	-
Cc1ccc(C(=O)Nc2cccc(NC(=O)COc3ccc(Br)cc3)c2)cc1	.	-	-
O=c1cc(-c2ccc(O)cc2)oc2cc(OC3OC(CO)C(O)C(O)C3OC3OCC(O)(CO)C3O)cc(O)c12 (stereo unspecified)	-	-	-
CC(C)C[C@@H](/C=C/S(C)(=O)=O)NC(=O)[C@H](CC(C)C)NC(=O)[C@H](CC(C)C)NC(=O)OCc1ccccc1	-	98	-
Clc1ccc(CSc2nnc(-c3cccs3)n2Cc2ccco2)c(Cl)c1	.	-	-
CC(O)c1nc2ccccc2n1CCOc1ccc(F)cc1 (stereo unspecified)	.	-	-
Cn1c(SCC(=O)c2ccc(Cl)cc2Cl)nnc1-c1cccnc1	.	-	-
O=C(COc1cccc2ccccc12)Nc1cc([N+](=O)[O-])ccc1O	.	-	-
C[C@@H]1CN([C@@H](C)CO)C(=O)Cc2cc(NS(=O)(=O)c3ccc(Cl)cc3)ccc2O[C@@H]1CN(C)CC1CC1	.	-	-
C[C@H](CO)N1C[C@H](C)[C@H](CN(C)Cc2ccc(C(=O)Nc3ccccc3N)cc2)Oc2ccc(NS(=O)(=O)c3ccccc3)cc2C1=O	.	109.1	-
COc1ccc(NC(=O)Nc2cccc3c2O[C@@H](CN(C)Cc2ccc(Cl)c(Cl)c2)[C@@H](C)CN([C@H](C)CO)C3=O)cc1	-	97	-
CC(C)NC(=O)Nc1ccc2c(c1)CC(=O)N([C@H](C)CO)C[C@@H](C)[C@@H](CN(C)Cc1ccc(-c3ccccc3)cc1)O2	-	82	-
Cc1ccc(C(=O)Cn2c3c(sc2=N)CCCC3)cc1	76.0	-	88.2
C[C@@H]1CN([C@@H](C)CO)C(=O)c2cc(NC(=O)Cc3cn(C)c4ccccc34)ccc2O[C@@H]1CN(C)C(=O)Nc1cccc2ccccc12	-	125	-
C=C(C(=O)O[C@H]1C/C=C(/C)C[C@H](O)[C@H]2[C@H](C)C(=O)O[C@@H]2/C=C\1C)[C@@H]1CCC(=C)[C@@H]2C[C@H](O[C@@H]3O[C@H](CO[C@H]4OC[C@](O)(CO)[C@H]4O)[C@@H](O)[C@H](O)[C@H]3O)C(=C)[C@@H]2C1	-	-	-
SMILES	Hedgehog inh	NOMO-1 viab	MITF inhib
CCC(C)c1ccc(NC(=O)c2ccc(N(CC)CC)cc2)cc1 (stereo unspecified)	-	120	-
Cc1nc2ccccc2n1CC(O)COCC1CC=CCC1 (stereo unspecified)	.	-	-
COc1cccc(OCC(=O)Nc2cc([N+](=O)[O-])ccc2OC)c1	.	-	-
CNC[C@H]1Oc2c(NC(=O)c3nc4ccccc4s3)cccc2C(=O)N([C@@H](C)CO)C[C@@H]1C	-	-	-
Cc1ccc(S(=O)(=O)Nc2ccc3c(c2)C(=O)N([C@H](C)CO)C[C@H](C)[C@H](CN(C)Cc2ccc(C(F)(F)F)cc2)OCCCC[C@@H](C)O3)cc1	-	126	-
Cc1cccc(NC(=O)CSc2nc(N)c(C#N)c(-c3ccc(F)cc3)c2C#N)c1	.	?	-
COc1ccc(S(=O)(=O)N(C)CC(=O)Nc2ccc(Br)cc2F)cc1C	.	-	-
COc1ccc(CN(C)C[C@H]2Oc3c(NC(=O)Nc4ccc5c(c4)OCO5)cccc3C(=O)N([C@H](C)CO)C[C@@H]2C)cc1	-	-	-
O=C(O)COc1ccc(NC(=O)c2cccc(I)c2)cc1	.	-	-
O=C(O)Cn1cc(C(=O)C2CCCCC2)c2ccccc21	.	-	-
CC(C)NC(=O)Nc1ccc2c(c1)C(=O)N([C@H](C)CO)C[C@@H](C)[C@@H](CN(C)Cc1ccc(C(=O)Nc3ccccc3N)cc1)O2	.	-	-
COc1ccc(OC)c(NC(=O)COc2ccc3c(=O)c(Oc4ccccc4Br)coc3c2)c1	.	-	94.7
CCOc1ccc2c(c1)sc(=NC(=O)c1ccc(S(=O)(=O)N3CCCCC3C)cc1)n2CC (stereo unspecified)	-	-	-
CCN1C(=O)/C(=C2\SC(=S)N(c3ccc(OC)cc3)C2=O)c2ccccc21	.	-	-
COc1cccc(C(=O)Nc2cccc(OC(C)C(=O)c3cccc(Cl)c3)c2)c1 (stereo unspecified)	.	-	-
C[C@@H]1CN([C@H](C)CO)C(=O)Cc2cc(NC(=O)CCCCCC(=O)Nc3ccccc3N)ccc2O[C@@H]1CN(C)Cc1ccc(Cl)c(Cl)c1	.	137	-
COc1c(Cl)cc(C(=O)Nc2ccc(S(=O)(=O)Nc3cc(C)nc(C)n3)cc2)cc1Cl	.	-	-
COc1ccc(NC(=O)Nc2cccc3c2O[C@H](CN(C)Cc2ccc(Cl)c(Cl)c2)[C@H](C)CN([C@H](C)CO)C3=O)cc1	-	-	-
C=C1CC[C@H]2[C@@](C)(CCC(O)[C@@]2(C)CO)[C@@H]1CCC1=CCOC1=O (stereo partly specified)	-	-	-
COc1ccc(NC(=O)Nc2cccc3c2O[C@H](CN(C)Cc2ccc4c(c2)OCO4)[C@H](C)CN([C@@H](C)CO)C3=O)cc1	-	-	-
Cc1csc2sc(C=NCc3cccs3)c(C)c12	-	122	-
CC1(C)CC[C@]2(C(=O)O)CC[C@]3(C)C(=CCC4[C@@]5(C)CC[C@H](O[C@@H]6O[C@H](C(=O)O)[C@@H](O[C@@H]7OC[C@@H](O)[C@H](O)[C@H]7O)[C@H](O)[C@H]6O)C(C)(C)C5CC[C@]43C)C2C1O (stereo partly specified)	-	-	-
Cc1ncsc1CCSc1nc2ccccc2c(=O)n1-c1ccccc1	.	-	-
Cn1c(SCC(=O)Nc2ccc(Oc3ccccc3)cc2)nnc1-c1ccccc1Cl	.	-	-
Cc1cc(C)cc(NC(=O)COc2ccc3cc(-c4ccccc4)c(=O)oc3c2)c1	.	-	-
C=C(CO)C(=O)O[C@H]1C[C@@]2(C)OC(=O)/C(=C/C)[C@@]23CC[C@@](C)(O)CC(=O)[C@@]1(C(=C)C(=O)OC)O3	-	.	.
O=C(Nc1ccccc1C(=O)O)c1cccc(S(=O)(=O)Nc2ccccc2F)c1	.	-	-
CCn1c(SCC(=O)Nc2c(C)cc(C)cc2C)nnc1-c1ccc(Br)cc1	.	-	-
C[C@@H]1CN([C@H](C)CO)C(=O)c2cccc(NC(=O)CCCCCC(=O)Nc3ccccc3N)c2O[C@@H]1CN(C)Cc1ccc(C(F)(F)F)cc1	.	115	-

Bioassay records as filed in PubChem BioAssay.
